Data as given in the supplement of paper PMC7801607.

What was measured:
[1] = test system: CHO; test: % viability of CHO cells (MTT); higher = less toxic; conditions: 48 h
Procedure, shortened: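 Viability was given as a percentage of untreated cells and measured colorimetrically by the tetrazolium (MTT) assay. Before this, CHO cells at 10^6 cells/well in 200 µL attached overnight, then received fresh medium containing compound at 2 or 20 µM for 48 h.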

[2] = test system: HepG2-A16-CD81; test: % inhibition of HepG2 viability (CellTiter-Glo); higher = more toxic; conditions: 5 µM
[3] = test system: Plasmodium falciparum NF54 stage IV/V gametocytes; test: % inhibition of gametocyte viability (PrestoBlue); higher = more inhibition; conditions: 48 h
Procedure, shortened: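 Values are percent inhibition of gametocyte viability, normalised to vehicle and kill controls in a single run. Stage IV/V NF54 gametocytes (2% gametocytaemia, 5% haematocrit, 100 µL/well) were held with compound at 1 or 5 µM for 48 h at 37 °C, stationary and hypoxic. Viability was read as 612 nm fluorescence on 70 µL of supernatant after a 2 h incubation with 10 µL PrestoBlue.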

[4] = test system: Plasmodium falciparum NF54 asexual blood stage; test: % inhibition of asexual blood stage proliferation (pLDH); higher = more inhibition; conditions: 72 h
Procedure, shortened: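 Using 96-well plates, the screen was run twice on separate occasions with Plasmodium falciparum NF54 ring-stage cultures at 1% haematocrit and 2% parasitaemia. Each culture was exposed to compound at 2 or 20 µM for 72 h at 37 °C under a gas mix of 4% CO2, 3% O2 and 93% N2. After incubation, the parasite lactate dehydrogenase assay was read colorimetrically at 620 nm. From this readout, percent inhibition of asexual proliferation was derived against control wells.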

[5] = test system: Plasmodium falciparum NF54 stage IV/V gametocytes; test: % inhibition of gametocyte viability (ATP bioluminescence); higher = more inhibition; conditions: 24 h
Procedure, shortened: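 Viability of stage IV/V NF54 gametocytes is given as percent inhibition, normalised to control wells in a single run. Gametocytes enriched on density gradients were seeded at 30,000 per well in 96-well plates with compound at 1 or 5 µM and held at 37 °C for 24 h. ATP was then read with the Promega BacTiter Glo bioluminescence system.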

[6] = test system: Plasmodium falciparum NF54 stage IV/V gametocytes; test: % inhibition of gametocyte viability (luciferase reporter); higher = more inhibition; conditions: 48 h
Procedure, shortened: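 Percent inhibition came from luminescence and was normalised to controls in a single run. Gametocytes (stage IV/V, NF54-Pfs16-GFP-Luc line, 2% gametocytaemia, 2% haematocrit) were treated with compound at 1 or 5 µM and incubated for 48 h at 37 °C without agitation under hypoxia. Readings used 30 µL lysate with 30 µL Promega luciferin substrate on a GloMax-Multi+ reader, integrating for 10 s.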

[7] = test system: Plasmodium berghei ANKA liver stage in HepG2-A16-CD81; test: % inhibition of liver stage parasite viability (luciferase); higher = more inhibition; conditions: 5 µM; 48 h
Protocol: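 Single-concentration screen of the MMV Pandemic Response Box. P. falciparum NF54 asexual blood stages: pLDH assay, 72 h at 37 °C, 2 and 20 µM, n=2. Stage IV/V gametocytes (NF54): luciferase reporter (NF54-Pfs16-GFP-Luc, 48 h), ATP bioluminescence (24 h) and PrestoBlue (48 h) at 1 and 5 µM, n=1. P. berghei liver stage (luciferase in HepG2-A16-CD81, 48 h post infection) at 5 µM, n=4. All normalised to DMSO and kill controls as % inhibition.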
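For % inhibition of HepG2 viability (CellTiter-Glo) in this document: HepG2-A16-CD81 hepatoma cells plated as in the liver-stage assay but without sporozoites, with DMSO wells as negative and 25 µM puromycin as positive control.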

Compound	% viability of CHO cells ([1]; 2 µM) [%]	% viability of CHO cells ([1]; 20 µM) [%]	% inhibition of HepG2 viability [2] [%]	% inhibition of gametocyte viability ([3]; 1 µM) [%]	% inhibition of gametocyte viability ([3]; 5 µM) [%]	% inhibition of asexual blood stage proliferation ([4]; 2 µM) [%]	% inhibition of asexual blood stage proliferation ([4]; 20 µM) [%]	% inhibition of gametocyte viability ([5]; 1 µM) [%]	% inhibition of gametocyte viability ([5]; 5 µM) [%]	% inhibition of gametocyte viability ([6]; 1 µM) [%]	% inhibition of gametocyte viability ([6]; 5 µM) [%]	% inhibition of liver stage parasite viability [7] [%]
CCCCOC(=O)Nc1cc2nc(C3CCCCC3)[nH]c2cc1N(CC)CC	98.9	101	3.15	< 0	< 0	18.6	83.2	< 0	19.3	< 0	< 0	62
O=C(Nc1ncc(Cc2cccc3ccccc23)s1)C1CCCCC1	83.3	53.3	7.25	16.9	< 0	22.6	42.9	< 0	< 0	< 0	0.604	-13.3
CC(=O)N[C@H](C)C(=O)N[C@H](Cc1ccccc1)C(=O)O	91.7	87.7	8.11	< 0	-0.199	24.6	81.8	< 0	< 0	17.2	< 0	0.6
COc1cc(C2C3=C(CC(C)(C)CC3=O)Nc3ccccc3N2C(C)=O)ccc1OCc1ccccc1 (stereo unspecified)	174	58	3.3	< 0	13.3	-1.82	14.6	3.07	< 0	< 0	< 0	25.5
CCOc1noc2cc(OCCC3CCN(c4ccc(C)nn4)CC3)ccc12	66.5	58	1.58	16.1	23.3	84.1	70.5	6.06	0.657	6.47	5.12	27.3
CC(C)(C)c1cc(C(=O)/C(C#N)=N/Nc2cccc(Cl)c2)no1	113	97.4	44.1	< 0	< 0	-1.08	24.2	< 0	< 0	< 0	< 0	51.5
CCc1oc2ccccc2c1C(=O)c1ccc(O)cc1	152	112	9.97	< 0	17.5	29.1	6.67	< 0	< 0	< 0	9.06	39.9
CN1CCN(c2ccc3[nH]c(-c4ccc5[nH]c(-c6ccc(O)cc6)nc5c4)nc3c2)CC1	106	115	18.2	< 0	< 0	82.9	80.9	< 0	< 0	< 0	20.9	-6.69
N=c1n(CCN2CCCCC2)c2ccccc2n1CC(O)COc1ccc(Cl)cc1Cl (stereo unspecified)	82.7	-3.8	5.14	38.8	66	76.8	85.7	85.7	88.1	40.7	97	-0.075
O=C1c2cccc3cccc(c23)C(=O)N1CC1CO1 (stereo unspecified)	107	108	-6.3	7.65	8.86	22	66.9	< 0	< 0	< 0	3.81	14.1
CSC[C@H]1CN(Cc2c[nH]c3c(N)ncnc23)C[C@@H]1O	68.9	46.2	8.54	< 0	< 0	14.2	8.91	< 0	< 0	< 0	6.79	40.2
COc1ccc(C)cc1NC(=O)c1ccc(S(=O)(=O)N2CCCCC2)cc1	128	156	6.14	0.335	3.85	1.42	32.8	< 0	< 0	< 0	< 0	30
CC[N+]1(C/C2=C/CCCCCC2)CCC(NC(=O)C2c3cc(Cl)ccc3Oc3ccc(Cl)cc32)CC1 (stereo unspecified)	100	75.9	7.74	< 0	41.9	21.8	101	< 0	44	7.3	34	6.03
C[C@H]1CC[C@@]2(O)C(C)(C)[C@@H]3CC[C@@]2(C)[C@H]1C3	119	112	-2.52	< 0	< 0	7.01	18.1	< 0	< 0	< 0	< 0	29.2
OCCCCn1cnc2c(O)nc(NCc3ccc(Cl)c(Cl)c3)nc21	95.4	106	5.96	< 0	< 0	18.9	91.1	< 0	< 0	< 0	< 0	7.89
COc1cc2c(O)c3c(c(-c4ccc5c(c4)OCO5)c2cc1OC)C(=O)OC3	98	86.4	58.9	13	17.7	44.2	99.9	< 0	< 0	< 0	< 0	58.4
CN(C)CCCOc1ccc(-c2ccc3ncc4c(c3c2)n(C2CCOCC2)c(=O)n4C)cn1	99.8	75.9	4	61.8	91.9	68.1	57.1	18.7	33.7	78.1	92	64.6
N[C@H]1CCC[C@H]1C(=O)O	109	145	-8.85	35.6	26.5	31.3	18.9	< 0	< 0	< 0	< 0	15.8
O=C(NC(=O)N1CCCc2ccccc21)c1ccc(Cl)cc1Cl	95.4	99.1	-0.619	0.538	13.4	1.37	-6.87	< 0	< 0	< 0	< 0	36.8

Compound	% viability of CHO cells ([1]; 2 µM) [%]	% viability of CHO cells ([1]; 20 µM) [%]	% inhibition of HepG2 viability [2] [%]	% inhibition of gametocyte viability ([3]; 1 µM) [%]	% inhibition of gametocyte viability ([3]; 5 µM) [%]	% inhibition of asexual blood stage proliferation ([4]; 2 µM) [%]	% inhibition of asexual blood stage proliferation ([4]; 20 µM) [%]	% inhibition of gametocyte viability ([5]; 1 µM) [%]	% inhibition of gametocyte viability ([5]; 5 µM) [%]	% inhibition of gametocyte viability ([6]; 1 µM) [%]	% inhibition of gametocyte viability ([6]; 5 µM) [%]	% inhibition of liver stage parasite viability [7] [%]
O=S(=O)(Nc1ccc(O)cc1)c1cccc2cccnc12	91.3	104	0.07	< 0	< 0	28.2	52.4	< 0	< 0	< 0	< 0	-2.62
O=C(NN1C(=O)[C@@H]2C3C=CC([C@H]4C[C@@H]34)[C@@H]2C1=O)c1ccc(C(F)(F)F)cc1	97.4	120	-2.51	< 0	< 0	4.37	23	1.06	< 0	< 0	4.75	26.8
O=C(NCc1ccc2c3c(cccc13)C(=O)N2)c1cccs1	135	156	1.86	< 0	< 0	6.3	16	< 0	< 0	< 0	16.9	17.9
CC(C)(C)c1cc(CCC(=O)N2CCC2)cc(C(C)(C)C)c1O	94.2	74.4	0.292	< 0	< 0	4.95	69.6	< 0	< 0	< 0	< 0	21.9
O=C(O)COc1cccc2c1CC[C@](O)(COC(=O)N(c1ccccc1)c1ccccc1)C2	92.5	105	-9.51	23.2	25.8	11.3	-4.41	< 0	< 0	1.62	< 0	13.6
COc1cccc(N2CCN(C3=Nc4c(F)cccc4[C@H](CC(=O)O)N3c3cc(C(F)(F)F)ccc3OC)CC2)c1	90.8	116	5.59	11.1	1.05	22.9	84.4	< 0	< 0	< 0	6.89	21.2
O=c1oc2ccc(Br)cc2cc1CSc1ncc[nH]1	112	73.8	3.9	11.2	7.96	-5.59	79	6.38	5.34	4.59	< 0	-13.1
Cc1cccc(CC(=O)N[C@H]2CCOC2=O)c1	95.4	98.6	5.04	< 0	21.6	35.3	53.6	< 0	< 0	< 0	5.44	4.19
NC[C@H]1O[C@H](O[C@H]2[C@H](O)[C@@H](O[C@H]3O[C@H](CO)[C@@H](O)[C@H](N)[C@H]3O)[C@H](N)C[C@@H]2N)[C@H](N)C[C@@H]1O	111	8.4	-3.85	< 0	1.53	-2.54	18.7	< 0	< 0	< 0	6.32	36.3
O=C(Cc1ccccc1F)Nc1nc2ccccc2[nH]1	104	87.3	7.61	5.47	21.8	37.1	29.8	< 0	< 0	< 0	< 0	-7.69
Cc1ccc(NC(=O)c2ccc(CN3CCN(C)CC3)cc2)cc1Nc1nccc(-c2cccnc2)n1	87.6	50.2	6.65	< 0	< 0	60.6	98.3	< 0	< 0	0.104	< 0	8.45
O=C1[C@H](CC[C@H](O)c2ccc(F)cc2)[C@@H](c2ccc(O)cc2)N1c1ccc(F)cc1	94.9	113	-3.46	< 0	< 0	43.1	61	< 0	< 0	2.9	4.53	27.4
COc1cc(Cc2cnc(N)nc2N)cc(OC)c1OC	111	126	1.34	4.58	22.2	23.4	33.1	0.869	< 0	< 0	< 0	66.4
CO[C@@]1(NC(=O)Cc2cccs2)C(=O)N2C(C(=O)O)=C(COC(N)=O)CS[C@@H]21	114	143	-4.03	11.3	20.3	20	88.8	0.48	< 0	< 0	2.58	11.5
O=C(c1ccc(F)cc1)N1CCN2C(=O)c3ccccc3C12c1ccccc1 (stereo unspecified)	116	109	-0.867	13.1	10.8	37.1	83.7	< 0	< 0	< 0	< 0	26
CN(C)CC(=O)Nc1ccc2[nH]c(=O)c3ccccc3c2c1	97.8	109	-2.53	< 0	< 0	24.3	32.5	11.1	2.31	< 0	4.93	9.83
NCCCc1ccccc1C(=O)Nc1ncc([N+](=O)O)s1	104	62.7	0.282	32.9	23.9	-16.4	-1.52	0.0401	< 0	< 0	< 0	7.1
O=c1cc(NCCCN[C@@H]2CCOc3c(Br)cc(Br)cc32)[nH]c2ccsc12	275	54.3	21.6	17.8	12.4	42.9	78.3	< 0	< 0	< 0	11.8	74.7
CC(N)C(=O)NC(CCCCN)C(=O)NC(CCCNC(=N)N)C(=O)NC(Cc1c[nH]cn1)C(=O)NC(Cc1c[nH]cn1)C(=O)NCC(=O)NC(Cc1ccc(O)cc1)C(=O)NC(CCCCN)C(=O)NC(CCCNC(=N)N)C(=O)NC(CCCCN)C(=O)NC(Cc1ccccc1)C(=O)NC(Cc1c[nH]cn1)C(N)=O (stereo unspecified)	105	102	-0.769	< 0	14.3	10.1	17.2	< 0	< 0	< 0	< 0	26.4
